Source: PubChem BioAssay (NCATS)
Records with an inconclusive call do not appear. A number with no mark means an inactive call. Calls of active or inactive are those of the source. Calls follow the shape of the dose curve; as a rule, active = well fitted inhibition curve with a large enough effect; inconclusive = small, poorly fitted or top-dose-only effect; inactive = flat fitted curve, though single readings scatter.
% is scaled to controls: 0 for no effect and ±100 for the full control effect; potency is read from the fitted curve at half-maximal effect.

The molecules below were run on HaCat (assay: Cytotoxic Profiling of Annotated Libraries Using Quantitative High-Throughput Screening (AID 1296008; also: nearly all actives have a fitted effect of over 60% in size)). Details: Five cell lines viability, CellTiter-Glo ATP luminescence, 48-72 h; max response: hits give low values.
Summary of the method: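 Cells exposed to compounds for 48 or 72 hr at 37 degrees Celsius. Viability read as ATP-coupled luminescence with CellTiter-Glo after 10 min at room temperature.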
With `O=C(NCCCc1ccccc1)c1cccc(-c2cc(O)c3ncccc3c2)c1` the Potency was 25900 nM (active).
With `CC(C)C[C@@H]1NC(=O)[C@@H](Cc2ccccc2)NC(=O)C(CCCCCC(=O)C2CO2)NC(=O)[C@@H]2CCCCN2C1=O` (stereo not given in full) the Potency was 3170 nM (active).
`C=CC(=O)Nc1ccc2ncnc(Nc3cccc(Br)c3)c2c1` was tested, and the Potency was 46.1 nM (active).
`COc1cc(CCC2=NN=C(NC(=O)c3ccc(N4C[C@@H](C)N[C@@H](C)C4)cc3)C2)cc(OC)c1` gave a max response of -66.4%.
For `CC#CC(=O)Nc1ccc2ncnc(Nc3cccc(Br)c3)c2c1`, the Potency was 32.6 nM (active).
